Data as given in PubChem BioAssay (NCI).
Where “and” joins values, the source holds several entries; their conditions need not be identical. Equal entries are not always repeated. This is part of a sample that, as a whole, favours compounds with a hit. Of some 79,000 tested, about 15% had one in any assay. Calls of active or inactive are those of the source. No stated cut-off is given here; in the data, active means growth inhibition above about 70%; inactive means the rest.

Assays:
[1] = NCI Yeast Anticancer Drug Screen. Data for the rad52 strain (AID 147);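 further: 0% = growth of vehicle-treated control cultures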; details: S. cerevisiae rad52 mutant growth inhibition, active compounds read high
In short: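 Here a repair-compromised yeast strain receives each compound; its growth is then quantified and normalised to vehicle-only controls.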

[2] = NCI Yeast Anticancer Drug Screen. Data for the wt1 strain (AID 149);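 further: 0% = growth of vehicle-treated wt1 cultures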; details: S. cerevisiae wt1 strain (SPY 50644) growth inhibition, active compounds read high
In short: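 Readout: yeast growth inhibition, normalised to vehicle controls, in the wt1 strain exposed to test compounds.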

[3] = NCI Yeast Anticancer Drug Screen. Data for the rad50EPP+ strain (AID 151);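 further: 0% = growth of vehicle-treated control cultures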; details: S. cerevisiae rad50 mutant strain, active compounds read high
In short: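 Read-out is yeast growth inhibition relative to vehicle; cells used were the rad50EPP+ strain.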

[4] = NCI Yeast Anticancer Drug Screen. Data for the rad50 strain (AID 155);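 further: 0% = growth of vehicle-only cultures of the same strain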; details: S. cerevisiae rad50 strain growth inhibition, active compounds read high
In short: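 Compounds were tested on a yeast strain with an engineered DNA damage repair alteration; the reported value is growth inhibition normalised to vehicle treatment.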

[5] = NCI Yeast Anticancer Drug Screen. Data for the mec2-1 strain (AID 157); details: S. cerevisiae mec2-1 strain, active compounds read high
In short: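 Using mec2-1 yeast: add compound, measure growth, express inhibition versus vehicle-treated cultures.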

[6] = NCI Yeast Anticancer Drug Screen. Data for the rad14 strain (AID 159);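 further: 0% = growth of vehicle-treated control cultures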; details: S. cerevisiae rad14 strain growth inhibition, active compounds read high
In short: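 Compound-treated yeast with a defined DNA-repair lesion; growth inhibition normalised to vehicle-treated cultures.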

[7] = NCI Yeast Anticancer Drug Screen. Data for the sgs1 mgt1 strain (AID 161);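 further: 0% = growth of cultures given vehicle only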; details: S. cerevisiae sgs1 mgt1 strain, active compounds read high
In short: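 Compounds are added to genetically altered yeast, and growth is compared with cultures given vehicle alone to give percent inhibition.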

[8] = NCI Yeast Anticancer Drug Screen. Data for the CLN2oe strain (AID 163);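 further: 0% = growth of vehicle-only control cultures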; details: S. cerevisiae CLN2oe strain, active compounds read high
In short: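 Whole-cell yeast growth assay. A strain engineered for altered cell-cycle control received compound, and inhibition relative to vehicle-treated cultures was recorded.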

[9] = NCI Yeast Anticancer Drug Screen. Data for the cln2 rad14 strain (AID 165);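 further: 0% = growth equal to vehicle treated cultures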; details: S. cerevisiae cln2 rad14 strain, active compounds read high
In short: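 Yeast strain cln2 rad14, bearing defects in cell cycle control and DNA repair, serves as the test system; values reflect growth inhibition compared with vehicle.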

[10] = NCI Yeast Anticancer Drug Screen. Data for the bub3 strain (AID 167); details: S. cerevisiae bub3 mutant strain, active compounds read high
In short: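 Growth of a checkpoint-deficient yeast mutant is measured after compound exposure. Values represent inhibition relative to vehicle.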

[11] = NCI Yeast Anticancer Drug Screen. Data for the wt2 strain (AID 169);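 further: 0% = growth of vehicle-treated yeast cultures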; details: S. cerevisiae wt2 strain growth inhibition, active compounds read high
In short: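 Treated yeast vs. vehicle-treated yeast: growth inhibition determined.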

[12] = NCI Yeast Anticancer Drug Screen. Data for the mlh1 strain (AID 171);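 further: 0% = growth of vehicle-treated control cultures of the same strain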; details: S. cerevisiae mlh1 strain growth inhibition, active compounds read high
In short: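 A yeast strain with a defined genetic lesion serves as the test organism. Cultures receive compound or vehicle, and growth is measured.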

[13] = NCI Yeast Anticancer Drug Screen. Data for the sgs1 strain (AID 173);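 further: 0% = growth of vehicle-only control cultures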; details: S. cerevisiae sgs1 mutant, active compounds read high
In short: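 A genetically defined yeast mutant is incubated with the test compound, and its growth is compared to that of the same strain given vehicle.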

[14] = NCI Yeast Anticancer Drug Screen. Data for the mlh1 rad18 strain (AID 175); details: S. cerevisiae mlh1 rad18 strain growth inhibition, active compounds read high
In short: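 Steps: expose repair-defective yeast to compound; measure growth; express inhibition against vehicle-treated controls.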

[15] = NCI Yeast Anticancer Drug Screen. Data for the rad18 strain (AID 177); details: S. cerevisiae rad18 mutant growth inhibition, active compounds read high
In short: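 Measured value is growth inhibition of a yeast strain bearing a DNA repair alteration, referenced to vehicle-treated cells.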

[16] = at 5.0 µM (retest, dose inferred, filed as 0.5)
[17] = at 50.0 µM (retest, dose inferred, filed as 5.0)

Measured: growth inhibition

CC(=O)C1=C(O)C2(C)c3c(O)c(C)c(O)c(C(C)=O)c3OC2(Sc2ccccc2)CC1=O (stereo unspecified)
active: [1]; at 100.0 µM 86% | [2]; at 100.0 µM 89% | [4]; [17] 85% | [4]; at 100.0 µM 83% | [5]; [17] 93% | [5]; at 100.0 µM 84% | [6]; at 100.0 µM 85% | [7]; [17] 91% | [8]; at 100.0 µM 85% | [9]; [17] 94% | [10]; [17] 91% | [10]; at 100.0 µM 86% | [11]; at 100.0 µM 89% | [12]; at 100.0 µM 83% | [13]; at 100.0 µM 85% | [14]; [17] 89% | [15]; at 100.0 µM 82%
inactive: [1]; at 1.2 µM 24% | [1]; at 3.7 µM 43% | [1]; at 11.0 µM 54% | [1]; at 33.0 µM 58% | [2]; at 1.2 µM 21% | [2]; at 3.7 µM 51% | [2]; at 11.0 µM 55% | [2]; at 33.0 µM 66% | [3]; at 1.2 µM 23% | [3]; at 3.7 µM 18% | [3]; at 11.0 µM 30% | [3]; at 33.0 µM 33% | [3]; at 100.0 µM 52% | [4]; at 1.2 µM 20% | [4]; at 3.7 µM 20% | [4]; [16] -15% | [4]; at 11.0 µM 36% | [4]; at 33.0 µM 53% | [4]; at 50.0 µM 63% and 7.1% | [5]; at 1.2 µM 4% | [5]; at 3.7 µM 24% | [5]; [16] 22% | [5]; at 11.0 µM 43% | [5]; at 33.0 µM 54% | [5]; at 50.0 µM 68.6% and -7.9% | [6]; at 1.2 µM 0% | [6]; at 3.7 µM 5% | [6]; at 11.0 µM 17% | [6]; at 33.0 µM 30% | [7]; [16] 9% | [7]; at 50.0 µM 48.1% and 0.4% | [8]; at 1.2 µM -1% | [8]; at 3.7 µM 34% | [8]; at 11.0 µM 44% | [8]; at 33.0 µM 52% | [9]; [16] 50% | [9]; at 50.0 µM 68.8% and 4.6% | [10]; at 1.2 µM 12% | [10]; at 3.7 µM 40% | [10]; [16] 36% | [10]; at 11.0 µM 42% | [10]; at 33.0 µM 51% | [10]; at 50.0 µM 59.5% and -0.65% | [11]; at 1.2 µM 10% | [11]; at 3.7 µM 34% | [11]; at 11.0 µM 41% | [11]; at 33.0 µM 54% | [12]; at 1.2 µM 3% | [12]; at 3.7 µM 23% | [12]; at 11.0 µM 25% | [12]; at 33.0 µM 38% | [13]; at 1.2 µM 20% | [13]; at 3.7 µM 35% | [13]; at 11.0 µM 48% | [13]; at 33.0 µM 55% | [14]; [16] 14% | [14]; at 50.0 µM 61.6% and 6.3% | [15]; at 1.2 µM 18% | [15]; at 3.7 µM 39% | [15]; at 11.0 µM 31% | [15]; at 33.0 µM 47%

O=C(Nc1cccc(C(F)(F)F)c1)Oc1ccc(Cl)cc1C(=O)c1ccccc1
inactive: [1]; at 1.2 µM 15% | [1]; at 3.7 µM 17% | [1]; at 33.0 µM 69% | [2]; at 1.2 µM 18% | [2]; at 3.7 µM 13% | [3]; at 1.2 µM 26% | [3]; at 3.7 µM 7% | [3]; at 11.0 µM 34% | [3]; at 33.0 µM 41% | [4]; at 1.2 µM 22% | [4]; at 3.7 µM 17% | [5]; at 1.2 µM 19% | [5]; at 3.7 µM 42% | [6]; at 1.2 µM -3% | [6]; at 3.7 µM -2% | [6]; at 11.0 µM 51% | [6]; at 33.0 µM 64% | [7]; [16] -34% | [8]; at 1.2 µM 24% | [8]; at 3.7 µM 15% | [9]; [16] 31% | [10]; at 1.2 µM 10% | [10]; at 3.7 µM 24% | [10]; [16] 15% | [11]; at 1.2 µM 15% | [11]; at 3.7 µM 6% | [12]; at 1.2 µM 9% | [12]; at 3.7 µM 8% | [13]; at 1.2 µM 24% | [13]; at 3.7 µM 30% | [15]; at 1.2 µM 6% | [15]; at 3.7 µM 21%
active: [1]; at 11.0 µM 80% | [1]; at 100.0 µM 98% | [2]; at 11.0 µM 76% | [2]; at 33.0 µM 80% | [2]; at 100.0 µM 97% | [3]; at 100.0 µM 96% | [4]; [16] 99% | [4]; at 11.0 µM 90% | [4]; at 33.0 µM 82% | [4]; [17] 97% | [4]; at 50.0 µM 90.4% | [4]; at 100.0 µM 98% | [5]; [16] 100% | [5]; at 11.0 µM 88% | [5]; at 33.0 µM 97% | [5]; [17] 89% | [5]; at 50.0 µM 92.9% | [5]; at 100.0 µM 97% | [6]; at 100.0 µM 97% | [7]; [17] 98% | [7]; at 50.0 µM 92.9% | [8]; at 11.0 µM 74% | [8]; at 33.0 µM 85% | [8]; at 100.0 µM 97% | [9]; [17] 98% | [9]; at 50.0 µM 93% | [10]; at 11.0 µM 83% | [10]; at 33.0 µM 91% | [10]; [17] 96% | [10]; at 50.0 µM 91% | [10]; at 100.0 µM 97% | [11]; at 11.0 µM 91% | [11]; at 33.0 µM 77% | [11]; at 100.0 µM 98% | [12]; at 11.0 µM 88% | [12]; at 33.0 µM 70% | [12]; at 100.0 µM 97% | [13]; at 11.0 µM 82% | [13]; at 33.0 µM 91% | [13]; at 100.0 µM 97% | [14]; [16] 100% | [14]; [17] 93% | [14]; at 50.0 µM 91.2% | [15]; at 11.0 µM 91% | [15]; at 33.0 µM 86% | [15]; at 100.0 µM 98%
